Reference: PubChem BioAssay
Activity calls are given as the source filed them.

Tests used:
[1] = binders of probe aFSTL3 on microarray, primary screen, stem cell growth factor project, biochemical, small-molecule microarray, fluorescence 635/667 (AID 1064); conditions: higher = more signal;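 note: measures binding of the biotinylated anti-FSTL3 antibody to printed compounds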
[2] = binders from COS7 lysate, DM2A8 probe, primary screen, torsin A project, cell lysate, small-molecule microarray, fluorescence 635/667 (AID 1065); conditions: higher = more signal, COS7 lysate expressing mutant human TOR1A
[3] = binders of probe aFGF2 on microarray, primary screen, stem cell growth factor project, biochemical, small-molecule microarray, fluorescence 635/667 (AID 1067); conditions: higher = more signal;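 note: measures binding of biotinylated aFGF2 protein to printed compounds on slides; z-score merges feature fluorescence and signal-to-noise across triplicate slides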
[4] = binders of probe aFGF10 on microarray, primary screen, stem cell growth factor project, biochemical, small-molecule microarray, fluorescence 635/667 (AID 1071); conditions: higher = more signal;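 note: score merges 667 nm spot intensity and signal to noise from triplicate slides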
[5] = biological target: Neurogenic locus notch homolog protein 2 (Homo sapiens) (UniProt Q04721); experiment: Notch2 binders on small-molecule microarrays, primary screen, biochemical, small-molecule microarray, 635 nm fluorescence, stem cell growth factors (AID 1073); conditions: Notch2 binding, higher = more signal
[6] = biological target: Pro-neuregulin-1, membrane-bound isoform (Homo sapiens) (UniProt Q02297); experiment: NRG1 binders on small-molecule microarrays, primary screen, psychiatric disease protein project, biochemical, small-molecule microarray, fluorescence 635/667 (AID 1075); conditions: NRG1 binding, 635 nm fluorescence, higher = more signal;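 note: score combines 667 nm spot fluorescence with signal to noise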
[7] = test system: Neuregulin-1 EGF-like domain; experiment: binders of neuregulin-1 EGF-like domain, primary screen, biochemical, small-molecule microarray, 635 nm fluorescence (AID 1081); conditions: small-molecule microarray binding, higher = more signal;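 note: binding of the protein to compounds printed on small-molecule microarray slides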
[8] = FRG1 promoter luciferase signal modulators, primary screen, FRG1 inhibition for FSHD, cell-based, C2C12 myotubes, firefly/Renilla luciferase, luminescence (AID 1084); conditions: higher = more signal, called active from +8 up or from −8 down
[9] = binders of probe aFST on microarray, primary screen, stem cell growth factor project, biochemical, small-molecule microarray, fluorescence 635/667 (AID 1086); conditions: higher = more signal;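 note: score merges 667 nm fluorescence with signal-to-noise of each printed compound spot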
[10] = binders of probe aHhip on microarray, primary screen, stem cell growth factor project, biochemical, small-molecule microarray, fluorescence 635/667 (AID 1087); conditions: higher = more signal;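 note: score merges spot fluorescence at 667nm with spot signal to noise ratio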

Chain of Pro-neuregulin-1, membrane-bound isoform (Homo sapiens) (Q02297 whole entry, looked up, the tested form may be a part, canonical isoform): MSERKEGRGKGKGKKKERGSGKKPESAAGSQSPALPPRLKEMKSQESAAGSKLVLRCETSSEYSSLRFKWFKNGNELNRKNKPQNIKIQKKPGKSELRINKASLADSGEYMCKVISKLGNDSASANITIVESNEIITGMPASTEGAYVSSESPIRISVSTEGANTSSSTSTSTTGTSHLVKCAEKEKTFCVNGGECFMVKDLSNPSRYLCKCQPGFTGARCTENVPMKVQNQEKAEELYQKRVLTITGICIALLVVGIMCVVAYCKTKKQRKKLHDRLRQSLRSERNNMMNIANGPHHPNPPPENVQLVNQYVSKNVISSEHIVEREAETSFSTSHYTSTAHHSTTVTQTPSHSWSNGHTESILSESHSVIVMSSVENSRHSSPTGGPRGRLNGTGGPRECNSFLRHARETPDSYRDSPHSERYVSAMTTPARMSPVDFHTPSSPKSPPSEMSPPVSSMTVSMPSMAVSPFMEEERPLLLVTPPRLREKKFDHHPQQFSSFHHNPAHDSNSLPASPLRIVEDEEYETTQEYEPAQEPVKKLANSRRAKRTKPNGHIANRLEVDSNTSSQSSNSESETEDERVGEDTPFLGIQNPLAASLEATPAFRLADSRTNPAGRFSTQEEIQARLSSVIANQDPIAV
Chain of Neurogenic locus notch homolog protein 2 (Homo sapiens) (Q04721 whole entry, looked up, canonical isoform): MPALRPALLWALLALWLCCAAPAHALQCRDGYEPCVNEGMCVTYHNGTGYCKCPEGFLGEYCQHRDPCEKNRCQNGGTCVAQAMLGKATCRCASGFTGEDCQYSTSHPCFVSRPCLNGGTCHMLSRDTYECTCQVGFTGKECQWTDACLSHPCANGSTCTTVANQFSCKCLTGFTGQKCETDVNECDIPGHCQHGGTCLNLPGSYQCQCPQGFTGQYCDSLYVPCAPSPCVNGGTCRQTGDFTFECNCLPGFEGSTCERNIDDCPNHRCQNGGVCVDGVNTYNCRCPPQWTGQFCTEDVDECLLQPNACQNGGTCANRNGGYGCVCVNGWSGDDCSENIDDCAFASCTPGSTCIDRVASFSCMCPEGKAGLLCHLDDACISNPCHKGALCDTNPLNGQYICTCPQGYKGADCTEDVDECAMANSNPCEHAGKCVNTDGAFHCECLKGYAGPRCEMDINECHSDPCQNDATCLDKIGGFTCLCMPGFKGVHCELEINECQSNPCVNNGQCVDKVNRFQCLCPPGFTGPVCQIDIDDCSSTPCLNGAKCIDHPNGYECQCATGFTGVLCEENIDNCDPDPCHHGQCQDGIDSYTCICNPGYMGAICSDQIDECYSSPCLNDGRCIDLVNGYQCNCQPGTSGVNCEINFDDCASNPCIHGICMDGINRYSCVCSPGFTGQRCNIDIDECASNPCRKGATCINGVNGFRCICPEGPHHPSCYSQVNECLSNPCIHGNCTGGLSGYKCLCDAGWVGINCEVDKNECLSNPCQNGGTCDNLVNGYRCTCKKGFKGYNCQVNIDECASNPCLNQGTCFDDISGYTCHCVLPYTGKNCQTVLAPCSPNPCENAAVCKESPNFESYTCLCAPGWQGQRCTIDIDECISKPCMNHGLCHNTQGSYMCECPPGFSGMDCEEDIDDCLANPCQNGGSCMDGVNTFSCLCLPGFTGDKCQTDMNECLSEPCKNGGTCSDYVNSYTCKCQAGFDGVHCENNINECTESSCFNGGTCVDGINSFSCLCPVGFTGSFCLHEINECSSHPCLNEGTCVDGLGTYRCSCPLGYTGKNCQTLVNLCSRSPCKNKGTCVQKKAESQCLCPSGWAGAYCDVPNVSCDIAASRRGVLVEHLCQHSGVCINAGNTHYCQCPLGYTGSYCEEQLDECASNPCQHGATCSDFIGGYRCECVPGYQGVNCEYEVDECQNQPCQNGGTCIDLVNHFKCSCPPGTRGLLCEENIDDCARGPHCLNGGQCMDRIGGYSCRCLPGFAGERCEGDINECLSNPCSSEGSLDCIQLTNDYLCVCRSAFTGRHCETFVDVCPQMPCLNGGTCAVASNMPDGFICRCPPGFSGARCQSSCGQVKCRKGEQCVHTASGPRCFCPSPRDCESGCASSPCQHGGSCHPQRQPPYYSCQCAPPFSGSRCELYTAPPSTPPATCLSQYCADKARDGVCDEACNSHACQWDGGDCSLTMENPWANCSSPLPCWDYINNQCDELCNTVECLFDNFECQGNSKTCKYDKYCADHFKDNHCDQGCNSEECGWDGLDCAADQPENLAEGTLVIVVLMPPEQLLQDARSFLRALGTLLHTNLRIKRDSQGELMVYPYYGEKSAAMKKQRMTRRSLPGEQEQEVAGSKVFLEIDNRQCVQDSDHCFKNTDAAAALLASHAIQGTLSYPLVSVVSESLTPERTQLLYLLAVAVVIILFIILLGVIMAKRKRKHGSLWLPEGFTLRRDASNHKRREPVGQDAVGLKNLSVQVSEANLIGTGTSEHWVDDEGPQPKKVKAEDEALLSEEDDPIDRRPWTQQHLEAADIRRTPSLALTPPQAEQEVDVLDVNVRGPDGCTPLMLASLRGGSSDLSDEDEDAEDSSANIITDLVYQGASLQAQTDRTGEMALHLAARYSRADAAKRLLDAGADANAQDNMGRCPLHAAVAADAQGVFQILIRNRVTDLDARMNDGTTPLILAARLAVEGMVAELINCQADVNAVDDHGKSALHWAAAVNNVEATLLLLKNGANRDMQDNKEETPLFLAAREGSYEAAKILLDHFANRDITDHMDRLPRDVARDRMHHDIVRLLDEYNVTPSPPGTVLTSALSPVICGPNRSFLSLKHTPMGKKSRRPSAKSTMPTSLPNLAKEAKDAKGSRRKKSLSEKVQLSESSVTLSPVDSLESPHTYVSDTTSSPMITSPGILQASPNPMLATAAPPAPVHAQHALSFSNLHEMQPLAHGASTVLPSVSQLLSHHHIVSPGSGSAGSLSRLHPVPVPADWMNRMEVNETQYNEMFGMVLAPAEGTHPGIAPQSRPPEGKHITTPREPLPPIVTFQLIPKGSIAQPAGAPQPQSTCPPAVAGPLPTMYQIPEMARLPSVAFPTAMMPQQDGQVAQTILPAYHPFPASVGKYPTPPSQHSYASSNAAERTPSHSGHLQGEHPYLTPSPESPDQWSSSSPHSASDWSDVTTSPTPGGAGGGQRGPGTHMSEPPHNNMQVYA

Row | SMILES | composite z-score [1] | composite z-score [2] | composite z-score [3] | composite z-score [4] | composite z-score [5] | composite z-score [6] | composite z-score [7] | z-score [8] | composite z-score [9] | composite z-score [10]
1 | COC(=O)[C@@]1(Cc2ccc(OC)cc2)[C@H]2c3cc(C(=O)N4CCCC4)n(Cc4c(CO)[nH]cc(C)c4=O)c3C[C@H]2CN1C(=O)c1ccccc1 | 0.0744 | 0.31 | -0.06 | 0.505 | 1.57 | 1.11 | 0.802 | -1.02 (inactive) | 0.829 | 0.0302
2 | CC(=O)OCC1C2CC[C@H]3C(OCc4ccc(F)cc4C(F)(F)F)OC[C@]4(C)[C@H]3C2=C(CN4C(=O)OC(C)(C)C)[C@H](C)C1COC(C)=O (stereo not given in full) | 0.496 | 1.4 | -0.0336 | 0.363 | 0.101 | 0.823 | 0.783 | 1.06 (inactive) | 0.579 | 0.141
3 | CCCC=C(CCC)[C@@H](NC(=O)OCC(C)C)c1ccc(C(=O)OC)cc1 | -0.443 | 0.477 | -0.0596 | 0.161 | 0.638 | 0.224 | 0.362 | -0.705 (inactive) | 0.107 | 2.35
4 | [N-]=[N+]=Nc1ccccc1[C@@H]1OC(c2ccc(OCCCO)cc2)=N[C@]1(Cc1ccccc1)C(=O)NCCN1CCOCC1 | -0.0258 | 2.32 | -0.001 | 0.916 | 1.21 | -0.238 | 1.33 | -0.906 (inactive) | 1.26 | 0.24
5 | CC(C)NC(=O)[C@@H]1c2ccccc2C(=O)N(Cc2ccc(OC(F)(F)F)cc2)[C@H]1c1ccc(CO)cc1 | 0.33 | -0.0722 | 0.242 | 0.625 | 1.05 | 0.765 | 1 | -1.05 (inactive) | 1.35 | 2.21
6 | C[C@@H]1ON(c2ccc(I)cc2)[C@H](c2cccc(NC(=O)OCC3c4ccccc4-c4ccccc43)c2)[C@H]1C(=O)N1C(=O)OC[C@H]1Cc1ccccc1 | -0.162 | 0.382 | -0.132 | 0.15 | 0.524 | 0.608 | 0.0222 | 0.108 (inactive) | 0.0393 | 0.132
7 | C=CCNC(=O)[C@@H]1[C@H]2C(=O)O[C@H](c3ccccc3)[C@H](c3ccccc3)N2[C@H](c2ccc(OCCO)cc2)[C@@]12C(=O)Nc1ccc(C#CC3(O)CCCCCC3)cc12 | 0.0068 | 0.927 | -0.0765 | 0.592 | 1.21 | 1.29 | 1.29 | 0.803 (inactive) | 0.551 | -0.0994
